Most compounds without a hit are left out; they make up all but 19% or so of the library.
TDP1 cell CPT – growth inhibition of DT40 Tdp1-/-;hTDP1 cells with camptothecin (screen for TDP1 inhibitors) | chicken DT40 Tdp1-/-;hTDP1 cells + 20 nM CPT, ATP luminescence, 48 h | Potency, µM (doses to about 46.2 µM), hits mostly inhibitors | 420,000 compounds, 12% hits; also: nearly all actives have a fitted effect of over 55% in size
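Chicken DT40 Tdp1-/- cells stably complemented with human TDP1 were seeded at 400 cells/well in medium containing 20 nM camptothecin, exposed to pin-transferred compounds, and grown at 37 °C for at least 48 hr. Viability was read as ATP luminescence.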
HT1080NT lethal – kills 2HG-producing HT-1080-NT fibrosarcoma cells. AID 686970. Potency, µM (doses to about 46.1 µM), usual class: cytotoxic. HT-1080-NT fibrosarcoma viability, CellTiter-Glo ATP luminescence, 48 h. 360,000 compounds, 1.6% hits;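 also: NT is the 2HG producing partner of a matched IDH1 knockdown line; nearly all actives have a fitted effect of over 55% in size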
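Fibrosarcoma NT cells, 750 per well in 5% FBS RPMI, were exposed to compound for 48 hours. Viability: CellTiter-Glo luminescence.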
TDP1 cell noCPT – qHTS for Inhibitors of human tyrosyl-DNA phosphodiesterase 1 (TDP1): qHTS in cells in absence of CPT | 420,000 compounds, 15% hits | DT40 Tdp1-/- hTDP1 cells, no CPT, ATP luminescence, 48 h | Potency, µM (titrated, usually from 46.2 µM), usual class: inhibitors; also: nearly all actives have a fitted effect of over 55% in size
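No-CPT arm: Tdp1-/-;hTDP1 DT40 cells (400/well) plus compounds, incubated ≥48 hr at 37 °C. Readout CellTiter-Glo luminescence.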
HT1080 IDH1KD tx – kills HT-1080 cells with IDH1 knockdown; HT-1080 IDH1 knockdown viability, ATP luminescence, 48 h; Potency, µM (top dose mostly 46.1 µM), usual class: cytotoxic; 360,000 compounds, 2% hits; AID 686971
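% activity derives from luminescence (CellTiter-Glo), normalised to DMSO and no-cell wells. HT-1080-IDH1KD cells, 750/well, had 48 h compound exposure at 37 °C.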
IL1B secr inh – blocks inflammasome-driven IL-1 beta release; activity change, % at 57.5 µM; THP-1 LPS/ATP IL-1B secretion, AlphaLISA, 16 h; hits give low values; 360,000 compounds, 4.7% hits; in the data active = activity change below about -50%; inconclusive = mostly about -30% to -49%
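THP-1 cells pretreated 1 hr with compounds (up to 57.5 uM final), then stimulated with LPS (250 ng/mL final) plus ATP (1.25 mM final); secreted IL-1B measured by AlphaLISA after 16 hr, decreased signal indicating inhibition.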
Of the large screens only hits and unclear results are named; the others gave an inactive call; ! = not active in a repeat. Unless noted, calls follow the shape of the dose curve; as a rule, active = well fitted curve in the direction sought with a large enough effect; inconclusive = small, poorly fitted or top-dose-only effect, or another doubt; inactive = no such curve, though single readings can be large; an effect the other way counts as inactive or inconclusive.

COC(=O)c1ccccc1NC(=S)NC(=O)COc1ccccc1Cl	none
CC(C)C[C@@H](CNCC(=O)[C@H](Cc1ccccc1)NC(=O)c1[nH]cnc1C(=O)N[C@H](CN)CC(C)C)NC(=O)c1nc[nH]c1C(=O)N[C@@H](CC(=O)O)C(=O)O	none
CC(NC(=O)CNC(=O)C(Cc1ccccc1)NC(=O)OCc1ccccc1)C(N)=O (configuration not stated)	none
Nc1ccc(NC(=O)c2ccccc2)c2c1C(=O)c1ccccc1C2=O	TDP1 cell CPT 13µM, TDP1 cell noCPT 16.4µM
CC(=O)Nc1ccc(-c2csc(NC(=O)C3CC(=O)N(c4ccc5c(c4)OCCO5)C3)n2)cc1 (configuration not stated)	TDP1 cell CPT 18µM, TDP1 cell noCPT 21µM
Cc1cccc2cc(CN(CC3CCCO3)C(=O)C3CC3)c(N(C)C)nc12 (configuration not stated)	none (no result: HT1080NT lethal, HT1080 IDH1KD tx, IL1B secr inh)
CC1CCN(c2nc3ccccc3nc2SCC(=O)Nc2ccccc2C(C)C)CC1	TDP1 cell CPT 18.4µM, TDP1 cell noCPT inconclusive (no result: HT1080NT lethal, HT1080 IDH1KD tx, IL1B secr inh)
Cc1noc(C)c1S(=O)(=O)N(C)C[C@H]1Oc2ccc(NC(=O)NC(C)C)cc2C(=O)N([C@H](C)CO)C[C@@H]1C	none
CC(C)N1C/C(=C/c2cccnc2)C(=O)/C(=C/c2cccnc2)C1	TDP1 cell CPT 1.6µM, HT1080NT lethal 6.5µM, TDP1 cell noCPT 1.6µM, HT1080 IDH1KD tx 5.8µM, IL1B secr inh -104
Cn1c(=O)c2c(SC3CCCC3)nc(C3CC3)nc2n(C)c1=O	TDP1 cell CPT inconclusive, TDP1 cell noCPT 20.6µM
CC(=O)c1ccc(N2CCN(C(=O)c3n[nH]c4ccccc34)CC2)cc1	TDP1 cell CPT inconclusive, TDP1 cell noCPT inconclusive
O=C(NCC[C@@H]1CC[C@@H](NS(=O)(=O)Cc2ccccc2)[C@@H](CO)O1)C1CC1	none
COc1cccc(C(=O)NC2CCCc3ccccc32)c1OC (configuration not stated)	TDP1 cell CPT inconclusive, TDP1 cell noCPT 23µM
COc1cccc2[nH]c(C(=O)NN)c(N)c12	TDP1 cell CPT inconclusive, TDP1 cell noCPT 16µM
CCOC(=O)c1c(NC(=S)N2CCOCC2)sc2c1CCN(C(=O)OCC)C2	TDP1 cell CPT inconclusive, HT1080NT lethal 9.2µM, TDP1 cell noCPT inconclusive, HT1080 IDH1KD tx 11.6µM (no result: IL1B secr inh)
CN(Cc1ccccc1)C(=O)c1ccc(NC(=O)Cc2ccc(NC(=O)C3CCN(S(=O)(=O)c4cccc([N+](=O)[O-])c4)CC3)cc2)cc1	TDP1 cell CPT 13µM, TDP1 cell noCPT inconclusive
COc1ccc(/C=c2/sc3n(c2=O)C(c2ccccc2OC)C2=C(N=3)c3ccccc3CC2)cc1O (configuration not stated)	TDP1 cell CPT 29µM, HT1080NT lethal inconclusive, TDP1 cell noCPT 23µM, HT1080 IDH1KD tx 26µM
O=[N+]([O-])c1nn(-c2ccc(Cl)cc2)n(O)c1=NCc1ccccc1	TDP1 cell CPT 10.3µM, TDP1 cell noCPT inconclusive
COc1ccc(C(=O)N2C=Cc3ccccc3C2C(N)=O)cc1 (configuration not stated)	TDP1 cell CPT inconclusive, TDP1 cell noCPT inconclusive
C/C=C\C=C/C(=O)Nc1cccc(C2=NOC3(C2)C[C@@H](C(N)=O)N(C(=O)/C=C/C=C\C)C3)c1 (some centres not stated)	TDP1 cell CPT inconclusive
N/C(CCS(=O)(=O)c1ccc(Cl)cc1)=N\OC(=O)c1ccccc1Cl	HT1080NT lethal inconclusive, TDP1 cell noCPT inconclusive, HT1080 IDH1KD tx inconclusive, IL1B secr inh -51
COc1cccc(N2CC(O)Cn3c2nc2c3c(=O)n(CCCc3ccccc3)c(=O)n2C)c1 (configuration not stated)	TDP1 cell CPT 11.6µM, TDP1 cell noCPT 16.4µM
CC1(C(=O)NS(=O)(=O)c2cccc(F)c2)CCN1C(=O)CCc1ccccc1 (configuration not stated)	none
Cc1ccc(Nc2nc3ccc(C(=O)c4ccccc4)cc3n3c(C)nnc23)c(C)c1	none (no result: HT1080NT lethal, HT1080 IDH1KD tx, IL1B secr inh)
COc1cc(NC(=O)Nc2nc(C(N)CCc3ccccc3)cs2)cc(OC)c1OC (configuration not stated)	TDP1 cell CPT inconclusive, HT1080NT lethal 18.4µM, TDP1 cell noCPT 7.31µM, HT1080 IDH1KD tx inconclusive, IL1B secr inh inconclusive
CN(C[C@H](Cc1ccccc1)N(C[C@H](Cc1cccc2ccccc12)N(CCc1ccccc1)N=O)N=O)N=O	TDP1 cell CPT inconclusive, TDP1 cell noCPT inconclusive
COc1ccc(C2CC(C(F)(F)F)n3nc(C(=O)N(C)Cc4cn(C)nc4C)c(Cl)c3N2)cc1 (configuration not stated)	TDP1 cell CPT inconclusive, TDP1 cell noCPT 18µM
Cc1ccc2[nH]c(=O)c(CN(Cc3ccco3)C(=O)c3ccncc3)cc2c1	TDP1 cell CPT 10µM, HT1080NT lethal inconclusive, TDP1 cell noCPT 10µM, HT1080 IDH1KD tx inconclusive
O=C(Nc1nccs1)c1ccc(COc2c(F)c(F)cc(F)c2F)cc1	TDP1 cell noCPT inconclusive
CC1CCCCN1CCNC(=O)C1CCCN(c2ncnc3c2nc2n3CCCCC2)C1 (configuration not stated)	none
Cc1ccc(Cl)cc1N1CCN(S(=O)(=O)c2cnc[nH]2)CC1	TDP1 cell CPT 21µM, TDP1 cell noCPT inconclusive
Cc1ccccc1-c1nc(SCC(=O)NCc2ccco2)c2c(=O)n(C)c(=O)n(C)c2n1	none (no result: HT1080NT lethal, HT1080 IDH1KD tx, IL1B secr inh)
CCc1ccc(NC(=O)C2CCCN(S(=O)(=O)c3cccnc3)C2)cc1 (configuration not stated)	TDP1 cell CPT inconclusive, HT1080NT lethal inconclusive, TDP1 cell noCPT inconclusive
COc1ccc2oc(-c3ccccc3)c(C(=O)O)c2c1	none
COc1ccc(C2CC(C(F)(F)F)n3nc(C(N)=O)c(Cl)c3N2)cc1OC (configuration not stated)	TDP1 cell noCPT inconclusive
COC(=O)[C@@]12CCCCN1[C@H](c1ccc(-c3ccc(C(C)=O)cc3)cc1)[C@@H]1C(=O)N(C)C(=O)[C@@H]12	TDP1 cell CPT 14.6µM, TDP1 cell noCPT 23.1µM
Cn1nnc2c(NCCc3ccccc3)ncnc21	none (no result: HT1080NT lethal, HT1080 IDH1KD tx, IL1B secr inh)
OCc1nc2ccccc2n1Cc1c(F)cccc1Cl	TDP1 cell CPT inconclusive, TDP1 cell noCPT 14.6µM!
CC(C)(C)OC(=O)N1CCC(CC2CC(c3cccc(Br)c3)=NO2)(C(=O)NCC2CCCCC2)CC1 (configuration not stated)	TDP1 cell CPT inconclusive, TDP1 cell noCPT 16µM
Cc1ccc2c(CC(=O)Nc3nc(C)cs3)coc2c1	TDP1 cell CPT inconclusive, TDP1 cell noCPT inconclusive
COc1ccccc1S(=O)(=O)NCc1ccc(C(=O)NC2CCC(O)CC2)cc1 (configuration not stated)	TDP1 cell CPT inconclusive
COc1ccc(OC)c(NC(=O)CC2C(=O)NCCN2C(=O)C(F)(F)F)c1 (configuration not stated)	none (no result: HT1080NT lethal, HT1080 IDH1KD tx, IL1B secr inh)
COc1ccc(C2c3cc(OC)c(OC)cc3CCN2C(=O)c2cccc([N+](=O)[O-])c2)cc1OC (configuration not stated)	TDP1 cell noCPT inconclusive

High-throughput results from PubChem BioAssay.
